Growth inhibition data for 20 compounds are collected here from PubChem BioAssay (NCI).

About 79,000 compounds went through this panel and 15% of them were active in at least one assay; those are over-represented in the sample as a whole. Values without a mark were called inactive. Active and inactive are the calls of the source. No stated cut-off is given here; in the data, active means growth inhibition above about 70%; inactive means the rest.

A short description of experiment [1]: NCI Yeast Anticancer Drug Screen. Data for the rad50 strain (AID 155).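 Further: 0% = growth of vehicle-only cultures of the same strain.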 To be noted: S. cerevisiae rad50 strain growth inhibition; at 50.0 µM; active compounds read high. In outline: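 DNA repair mutant yeast, compound exposure, growth read-out; inhibition is taken relative to vehicle.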
Experiment [2] in a line: NCI Yeast Anticancer Drug Screen. Data for the mec2-1 strain (AID 157). To be noted: S. cerevisiae mec2-1 strain, at 50.0 µM, active compounds read high. In outline: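 Using mec2-1 yeast: add compound, measure growth, express inhibition versus vehicle-treated cultures.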
Experiment [3] is described as follows: NCI Yeast Anticancer Drug Screen. Data for the sgs1 mgt1 strain (AID 161).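 Further: 0% = growth of cultures given vehicle only.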 To be noted: S. cerevisiae sgs1 mgt1 strain, at 50.0 µM, active compounds read high. A digest of the protocol: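 Yeast cells carrying a defined DNA-repair defect were exposed to test compounds. Growth inhibition was measured relative to vehicle-treated controls.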
The nature of experiment [4]: NCI Yeast Anticancer Drug Screen. Data for the cln2 rad14 strain (AID 165).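 Further: 0% = growth equal to vehicle treated cultures.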 To be noted: S. cerevisiae cln2 rad14 strain, at 50.0 µM, active compounds read high. A digest of the protocol: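 Yeast strain cln2 rad14, bearing defects in cell cycle control and DNA repair, serves as the test system; values reflect growth inhibition compared with vehicle.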
The nature of experiment [5]: NCI Yeast Anticancer Drug Screen. Data for the bub3 strain (AID 167). To be noted: S. cerevisiae bub3 mutant strain, at 50.0 µM, active compounds read high. In outline: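 In this screen, a yeast mutant lacking normal mitotic checkpoint function is challenged with compound. Relative growth versus vehicle gives the inhibition value.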
Experiment [6] can be described thus: NCI Yeast Anticancer Drug Screen. Data for the mlh1 rad18 strain (AID 175). To be noted: S. cerevisiae mlh1 rad18 strain growth inhibition; at 50.0 µM; active compounds read high. In outline:
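Steps: expose repair-defective yeast to compound; measure growth; express inhibition against vehicle-treated controls.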

Take `O=C1c2ccccc2C(=O)c2c1cccc2S(=O)(=O)Nc1ccccc1`: the growth inhibition was -1.45% in experiment [1]; 8.85% in experiment [2]; 11.2% in experiment [3]; -30.1% in experiment [4]; 20.1% in experiment [5]; -3.6% in experiment [6].
On to `O=C(Cl)c1ccc2c(c1)C(=O)OC2=O`, for which the growth inhibition in experiment [1] was 22.5%; in experiment [2], -8.9%; in experiment [3], -11.2%; in experiment [4], 5.4%; in experiment [5], 9.55%; in experiment [6], -10.4%.
Regarding `O=C(O)C(Cc1ccccc1)C(=O)O.[NH2-].[NH2-].[Pt+2]`, the growth inhibition is -11.7% in experiment [1]; -0.95% in experiment [2]; 10.9% in experiment [3]; 13.1% in experiment [4]; 1.25% in experiment [5]; 24.2% in experiment [6].
In the case of `CC12CCC(C/C1=N\N=C(N)N)C2(C)C` (stereo not given), the growth inhibition in experiment [1] was 7.55%; in experiment [2] it was -4%; in experiment [3] it was -2.2%; in experiment [4], -36.9%; in experiment [5], -5.05%; in experiment [6] it was 6.2%.
`O=C1c2ccccc2C(=O)N1[C@@H](Cc1ccccc1)C(=O)n1cccc1CO`: the growth inhibition in experiment [1] is 14.8%; in experiment [2], 21.4%; in experiment [3], 20.8%; in experiment [4] it was 25.5%; in experiment [5], 28.9%; in experiment [6], 10.9%.
As for `Cc1ccc(Cc2nn(C)c(=O)n2-n2cccc2)cc1`, the growth inhibition in experiment [1] is -37.1%; in experiment [2], -13.7%; in experiment [3], -10%; in experiment [4], -1.7%; in experiment [5], -19.1%; in experiment [6], -7.45%.
As to `S=c1cc(Cc2ccccc2)[nH]c(=S)[nH]1`, the growth inhibition is -1.2% in experiment [1]; -11.1% in experiment [2]; -6.15% in experiment [3]; -7.75% in experiment [4]; -14% in experiment [5]; 4.85% in experiment [6].
On to `CCC(C)(C)c1ccc(OCCO)cc1`, for which the growth inhibition in experiment [1] was -29.2%; in experiment [2], -29.4%; in experiment [3], -20.8%; in experiment [4] it was -12.9%; in experiment [5], -19.2%; in experiment [6] it was -23.4%.
`C=C(CC/C=C\CO)[Si](C)(C)C`: the growth inhibition in experiment [1] was -10.5%; in experiment [2], -20.1%; in experiment [3], 1.05%; in experiment [4] it was 7.35%; in experiment [5], 9.95%; in experiment [6], -9.5%.
With `CC1CCCCC12COC(O)CO2` (stereo not given), the growth inhibition is -22.5% in experiment [1]; -23.4% in experiment [2]; -19.1% in experiment [3]; -11.7% in experiment [4]; -24.1% in experiment [5]; -31.9% in experiment [6].
For the compound `C/C1=C/C(C)CC(C)OC(=O)C(C)NC(=O)C(Cc2ccc(O)c(I)c2)N(C)C(=O)C(C)NC(=O)C(C)C1` (stereo not given), the growth inhibition in experiment [1] was 92.8% (active); in experiment [2], 93.7% (active); in experiment [3], 52.4%; in experiment [4], 90.7% (active); in experiment [5] it was 92.8% (active); in experiment [6], 91.2% (active).
`CC1=CC[N+](C)(C)C(C(N)=O)C1` (stereo not given): the growth inhibition was -5% in experiment [1]; -12.8% in experiment [2]; -17.2% in experiment [3]; 9.95% in experiment [4]; 20.9% in experiment [5]; -18.1% in experiment [6].
Turning to `CCNc1nnc(-c2nsc3ccccc23)s1`, the growth inhibition in experiment [1] is -12.7%; in experiment [2] it was -36.1%; in experiment [3] it was -10.1%; in experiment [4], -11.5%; in experiment [5] it was -27.5%; in experiment [6] it was -18.9%.
Regarding `Nc1nc2c(ncn2C2OCC(O)C(O)C2O)c(=O)[nH]1` (stereo not given), the growth inhibition in experiment [1] is 15.6%; in experiment [2] it was -9.7%; in experiment [3], -13.8%; in experiment [4], -6.15%; in experiment [5], 0.75%; in experiment [6], -2.3%.
Turning to `CCN(CC)C(=O)COc1ccc(Cl)c(C)c1`, the growth inhibition was 9.5% in experiment [1]; 3.45% in experiment [2]; 6.4% in experiment [3]; 27.6% in experiment [4]; 33.6% in experiment [5]; 19.4% in experiment [6].
Regarding `CCCCS(=O)(=O)CCC(N)P(=O)(O)O` (stereo not given), the growth inhibition is -26.9% in experiment [1]; -77.8% in experiment [2]; -43.2% in experiment [3]; -33.8% in experiment [4]; -6.15% in experiment [5]; -36.9% in experiment [6].
Regarding `COCCCCCOC`, the growth inhibition in experiment [1] is 5.55%; in experiment [2], -14.8%; in experiment [3], -3.4%; in experiment [4], 6.6%; in experiment [5], 12.3%; in experiment [6], 1.55%.
Regarding `CCOC(=O)c1ccc(NC(=O)Nc2cc(Cl)ncn2)cc1`, the growth inhibition in experiment [1] was 10.1%; in experiment [2], -6.55%; in experiment [3] it was 9.15%; in experiment [4], -22.9%; in experiment [5], 10.3%; in experiment [6] it was -6.15%.
For the compound `O=C(c1nc2ccc(Cl)cc2[nH]c1=O)C(O)c1ccco1` (stereo not given), the growth inhibition in experiment [1] was -21.4%; in experiment [2], 3.2%; in experiment [3], -20.2%; in experiment [4] it was -1.4%; in experiment [5], -24.7%; in experiment [6], -13.2%.
Take `Cc1ccc(S(=O)(=O)NNC(=O)c2cc(C(=O)NNS(=O)(=O)c3ccc(C)cc3)c(C)nc2C)cc1`: the growth inhibition in experiment [1] is -1.95%; in experiment [2], 5.3%; in experiment [3], 6.9%; in experiment [4] it was 21.8%; in experiment [5], 8.3%; in experiment [6], -7.8%.
